This note sets out measurements from PubChem BioAssay (NCI).

This is part of a sample that, as a whole, favours compounds with a hit. Of some 79,000 tested, about 15% had one in any assay. Unmarked numbers belong to inactive results. The source made the active and inactive calls. Cut-off read from the data, not from the text of the source: active = growth inhibition above about 70%; inactive = the rest.

Assay [1] is described as follows: NCI Yeast Anticancer Drug Screen. Data for the rad50 strain (AID 155).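 Note: 0% = growth of vehicle-only cultures of the same strain.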 As to conditions: S. cerevisiae rad50 strain growth inhibition, stronger effect = higher value. The method, boiled down:
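Genetically altered yeast (DNA repair pathway); compound treatment; growth inhibition vs vehicle ctrl.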

Assay [2] can be described thus: NCI Yeast Anticancer Drug Screen. Data for the mec2-1 strain (AID 157). The settings on record: S. cerevisiae mec2-1 strain, stronger effect = higher value. The essentials: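 Test agents were screened against the mec2-1 yeast strain, with defined DNA repair or cell cycle alteration. Growth was scored as inhibition against vehicle-only controls.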
Assay [3] is described as follows: NCI Yeast Anticancer Drug Screen. Data for the sgs1 mgt1 strain (AID 161).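 Note: 0% = growth of cultures given vehicle only.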 The settings on record: S. cerevisiae sgs1 mgt1 strain, stronger effect = higher value. The method, boiled down: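 Test agents were incubated with a DNA-repair-mutant yeast strain. Growth was then read and compared against vehicle-treated controls.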
Assay [4] is described as follows: NCI Yeast Anticancer Drug Screen. Data for the cln2 rad14 strain (AID 165).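 Note: 0% = growth equal to vehicle treated cultures.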 As to conditions: S. cerevisiae cln2 rad14 strain, stronger effect = higher value. The method, boiled down:
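Growth of compound-exposed yeast (cln2 rad14 genotype) measured and expressed as inhibition relative to vehicle.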

Assay [5] is described as follows: NCI Yeast Anticancer Drug Screen. Data for the bub3 strain (AID 167). The settings on record: S. cerevisiae bub3 mutant strain, stronger effect = higher value. The essentials:
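Yeast carrying a defined mutation is treated with each compound, and growth is compared with that of vehicle-exposed cells to give inhibition.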

Assay [6] can be described thus: NCI Yeast Anticancer Drug Screen. Data for the mlh1 rad18 strain (AID 175). As to conditions: S. cerevisiae mlh1 rad18 strain growth inhibition, stronger effect = higher value. The essentials: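 In this whole-cell yeast screen, a strain with altered DNA damage repair is challenged with compound, and its growth is measured against matched vehicle-treated controls.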
[7] abbreviates: at 5.0 µM (retest, dose inferred, filed as 0.5).
Setting [8] is: at 50.0 µM (retest, dose inferred, filed as 5.0).

On to `NC(Cc1nn[nH]n1)C(=O)O` (stereo not given), for which the growth inhibition in assay [1] (setting [7]) was 3%; in assay [1] (setting [8]), -15%; in assay [1] (at 50.0 µM), -13.2%; in assay [2] (setting [7]), -6%; in assay [2] (setting [8]), -10%; in assay [2] (at 50.0 µM), -5.95%. In addition, the growth inhibition in assay [3] (setting [7]) is -16%; in assay [3] (setting [8]) it was -15%; in assay [3] (at 50.0 µM), -42.8%; in assay [4] (setting [7]), -11%; in assay [4] (setting [8]), -6%; in assay [4] (at 50.0 µM) it was 22.4%. Further, the growth inhibition in assay [5] (setting [7]) is 10%; in assay [5] (setting [8]) it was -13%; in assay [5] (at 50.0 µM) it was 0.95%; in assay [6] (setting [7]), -18%; in assay [6] (setting [8]), -6%; in assay [6] (at 50.0 µM), -23%.

Take `COc1ccccc1/C=C1\Sc2scc(-c3ccc(O)c(O)c3)[n+]2C1=O`: the growth inhibition was -5% in assay [1] (setting [7]); 99% (active) in assay [1] (setting [8]); 98.9% (active) in assay [1] (at 50.0 µM); -8% in assay [2] (setting [7]); 99% (active) in assay [2] (setting [8]); 98.9% (active) in assay [2] (at 50.0 µM). In addition, the growth inhibition in assay [3] (setting [7]) is -11%; in assay [3] (setting [8]), 99% (active); in assay [3] (at 50.0 µM) it was 99.3% (active); in assay [4] (setting [7]), -7%; in assay [4] (setting [8]), 99% (active); in assay [4] (at 50.0 µM), 97.2% (active). The growth inhibition was -14% in assay [5] (setting [7]); 99% (active) in assay [5] (setting [8]); 98.8% (active) in assay [5] (at 50.0 µM); 7% in assay [6] (setting [7]); 99% (active) in assay [6] (setting [8]); 99% (active) in assay [6] (at 50.0 µM).

In the case of `CCc1cc(C)cc(NC(=O)OC2CCCCC2C)c1` (stereo not given), the growth inhibition in assay [1] (setting [7]) is 42%; in assay [1] (setting [8]) it was 66%; in assay [1] (at 50.0 µM) it was 90.2% (active); in assay [2] (setting [7]) it was 35%; in assay [2] (setting [8]) it was 49%; in assay [2] (at 50.0 µM), 91% (active). In addition, the growth inhibition in assay [3] (setting [7]) was 35%; in assay [3] (setting [8]), 92% (active); in assay [3] (at 50.0 µM) it was 91.2% (active); in assay [4] (setting [7]), 20%; in assay [4] (setting [8]), 69%; in assay [4] (at 50.0 µM), 89.1% (active). The growth inhibition was 37% in assay [5] (setting [7]); 85% (active) in assay [5] (setting [8]); 91.3% (active) in assay [5] (at 50.0 µM); 38% in assay [6] (setting [7]); 72% (active) in assay [6] (setting [8]); 90.4% (active) in assay [6] (at 50.0 µM).

For `O=C(OCCN=c1c2ccccc2ccc2ccccc12)c1ccccc1`, the growth inhibition is 0% in assay [1] (setting [7]); 97% (active) in assay [1] (setting [8]); 42% in assay [1] (at 50.0 µM); -14% in assay [2] (setting [7]); 94% (active) in assay [2] (setting [8]); 31.4% in assay [2] (at 50.0 µM). Besides, the growth inhibition in assay [3] (setting [7]) is -43%; in assay [3] (setting [8]), 83% (active); in assay [3] (at 50.0 µM), 65.3%; in assay [4] (setting [7]) it was 22%; in assay [4] (setting [8]), 36%; in assay [4] (at 50.0 µM), 29.8%. For the same molecule, the growth inhibition is 2% in assay [5] (setting [7]); 98% (active) in assay [5] (setting [8]); 71% (active) in assay [5] (at 50.0 µM); -19% in assay [6] (setting [7]); 98% (active) in assay [6] (setting [8]); 15.7% in assay [6] (at 50.0 µM).

As to `CSC(=Nc1ccc(Cl)cc1)N1CC=Cc2ccccc21`, the growth inhibition in assay [1] (setting [7]) was 2%; in assay [1] (setting [8]) it was -1%; in assay [1] (at 50.0 µM) it was -1.85%; in assay [2] (setting [7]), -13%; in assay [2] (setting [8]), 12%; in assay [2] (at 50.0 µM) it was 5.85%. The growth inhibition in assay [3] (setting [7]) was -15%; in assay [3] (setting [8]) it was 23%; in assay [3] (at 50.0 µM) it was 43.4%; in assay [4] (setting [7]), 9%; in assay [4] (setting [8]), -4%; in assay [4] (at 50.0 µM), 42.8%. Further, the growth inhibition in assay [5] (setting [7]) is 49%; in assay [5] (setting [8]) it was 82% (active); in assay [5] (at 50.0 µM), 81.8% (active); in assay [6] (setting [7]), 0%; in assay [6] (setting [8]), -1%; in assay [6] (at 50.0 µM) it was 12.3%.

For `COC(=O)CCC(NC(=S)N/N=C(\C)c1cnc2ccccc2n1)C(=O)OC` (stereo not given), the growth inhibition in assay [1] (setting [7]) was 12%; in assay [1] (setting [8]) it was 12%; in assay [1] (at 50.0 µM) it was 34.1%; in assay [2] (setting [7]), 1%; in assay [2] (setting [8]), 1%; in assay [2] (at 50.0 µM), 16.2%. The growth inhibition in assay [3] (setting [7]) is -5%; in assay [3] (setting [8]), -5%; in assay [3] (at 50.0 µM), 67.1%; in assay [4] (setting [7]), 10%; in assay [4] (setting [8]), 10%; in assay [4] (at 50.0 µM) it was 11.1%. In addition, the growth inhibition in assay [5] (setting [7]) is 12%; in assay [5] (setting [8]) it was 12%; in assay [5] (at 50.0 µM), 26.8%; in assay [6] (setting [7]), 15%; in assay [6] (setting [8]), 15%; in assay [6] (at 50.0 µM) it was 31.4%.

With `Cc1cc(C)c(N2C(=O)C=CC2=O)c(C)c1`, the growth inhibition in assay [1] (setting [7]) was 98% (active); in assay [1] (setting [8]), 98% (active); in assay [1] (at 50.0 µM), 99.7% (active); in assay [2] (setting [7]), 99% (active); in assay [2] (setting [8]) it was 99% (active); in assay [2] (at 50.0 µM), 99.7% (active). Also, the growth inhibition in assay [3] (setting [7]) is 99% (active); in assay [3] (setting [8]), 98% (active); in assay [3] (at 50.0 µM) it was 99.3% (active); in assay [4] (setting [7]), 99% (active); in assay [4] (setting [8]), 98% (active); in assay [4] (at 50.0 µM) it was 99.2% (active). For the same molecule, the growth inhibition in assay [5] (setting [7]) was 99% (active); in assay [5] (setting [8]) it was 98% (active); in assay [5] (at 50.0 µM), 99.5% (active); in assay [6] (setting [7]), 98% (active); in assay [6] (setting [8]), 98% (active); in assay [6] (at 50.0 µM), 99.3% (active).

`NC(=S)SCCC(=O)O`: the growth inhibition is -2% in assay [1] (setting [7]); 4% in assay [1] (setting [8]); -31.1% in assay [1] (at 50.0 µM); -6% in assay [2] (setting [7]); -21% in assay [2] (setting [8]); -41.5% in assay [2] (at 50.0 µM). The growth inhibition was -10% in assay [3] (setting [7]); -14% in assay [3] (setting [8]); -3.95% in assay [3] (at 50.0 µM); -3% in assay [4] (setting [7]); -4% in assay [4] (setting [8]); 40.1% in assay [4] (at 50.0 µM). For the same molecule, the growth inhibition in assay [5] (setting [7]) is -11%; in assay [5] (setting [8]), -19%; in assay [5] (at 50.0 µM), -21.9%; in assay [6] (setting [7]) it was -16%; in assay [6] (setting [8]), -4%; in assay [6] (at 50.0 µM) it was 2.85%.

Regarding `CC(C)(C)c1cc2c3c(c1)Oc1cc(C(C)(C)C)cc4c1C3(O)c1c(cc(C(C)(C)C)cc1O4)O2`, the growth inhibition was 19% in assay [1] (setting [7]); 99% (active) in assay [1] (setting [8]); 89.8% (active) in assay [1] (at 50.0 µM); 22% in assay [2] (setting [7]); 100% (active) in assay [2] (setting [8]); 88.5% (active) in assay [2] (at 50.0 µM). Besides, the growth inhibition in assay [3] (setting [7]) is -5%; in assay [3] (setting [8]) it was 99% (active); in assay [3] (at 50.0 µM), 86.4% (active); in assay [4] (setting [7]) it was 14%; in assay [4] (setting [8]), 98% (active); in assay [4] (at 50.0 µM), 87.3% (active). The growth inhibition in assay [5] (setting [7]) is 12%; in assay [5] (setting [8]), 98% (active); in assay [5] (at 50.0 µM), 84.7% (active); in assay [6] (setting [7]), 14%; in assay [6] (setting [8]) it was 100% (active); in assay [6] (at 50.0 µM), 87.7% (active).

Take `CCN(CC)CCOc1c(Cl)c(Cl)c(Cl)c(Cl)c1Cl`: the growth inhibition was 23% in assay [1] (setting [7]); 62% in assay [1] (setting [8]); 71.7% (active) in assay [1] (at 50.0 µM); 15% in assay [2] (setting [7]); 77% (active) in assay [2] (setting [8]); 57.5% in assay [2] (at 50.0 µM). The growth inhibition was 20% in assay [3] (setting [7]); 88% (active) in assay [3] (setting [8]); 86.8% (active) in assay [3] (at 50.0 µM); -1% in assay [4] (setting [7]); 80% (active) in assay [4] (setting [8]); 48.5% in assay [4] (at 50.0 µM). The growth inhibition in assay [5] (setting [7]) is 1%; in assay [5] (setting [8]), 56%; in assay [5] (at 50.0 µM) it was 64.2%; in assay [6] (setting [7]), 7%; in assay [6] (setting [8]) it was 80% (active); in assay [6] (at 50.0 µM), 71.8% (active).
